# Measurements reported in ChEMBL document CHEMBL3988442, “University of Dundee, Small-Polar-MMV Screening Library” (2021).
# Legend:
# [1] = target: T1, Aspartate--tRNA(Asp/Asn) ligase (Mycobacterium tuberculosis (strain ATCC 25618 / H37Rv)) (UniProt P9WFW3); assay: Assay for Asp RNA synthetase-1 from Mycobacterium tuberculosis; assay type: functional; design: scale not given: direction of the effect not stated beside the values; conditions: 30 µM; further: in the data most compounds retested in dose-response had high values
# T1 sequence (whole entry): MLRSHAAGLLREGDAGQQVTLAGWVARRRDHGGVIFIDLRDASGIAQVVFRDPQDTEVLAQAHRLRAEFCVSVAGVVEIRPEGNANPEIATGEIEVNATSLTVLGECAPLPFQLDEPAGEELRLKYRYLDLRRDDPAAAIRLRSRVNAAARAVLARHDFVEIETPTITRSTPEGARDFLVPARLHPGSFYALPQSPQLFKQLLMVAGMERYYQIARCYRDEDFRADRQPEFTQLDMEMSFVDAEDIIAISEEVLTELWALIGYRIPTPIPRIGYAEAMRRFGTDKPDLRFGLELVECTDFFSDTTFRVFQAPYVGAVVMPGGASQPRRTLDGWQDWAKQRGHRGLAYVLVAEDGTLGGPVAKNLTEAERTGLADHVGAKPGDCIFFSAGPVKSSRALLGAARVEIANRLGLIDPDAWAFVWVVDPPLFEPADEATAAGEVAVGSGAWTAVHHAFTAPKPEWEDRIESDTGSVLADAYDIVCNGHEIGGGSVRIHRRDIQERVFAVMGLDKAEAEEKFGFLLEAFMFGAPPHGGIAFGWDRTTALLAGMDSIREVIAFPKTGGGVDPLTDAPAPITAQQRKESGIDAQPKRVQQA
# [2] = target: Shiga toxin 2 (Escherichia coli O157:H7) (UniProt P09385+P09386); assay: E. coli 0.157:H7 Shiga Toxin SOP - stx2 screening assay; assay type: functional; design: scale not given: direction of the effect not stated beside the values; conditions: 30 µM
Structure (SMILES),Percent Effect [1] [%],Percent Effect [2] [%]
CN(Cc1nnc(C2CC2)n1C)C1CCN(CCc2cccs2)C1 (centres undefined),1.39,-43.7
CN(C)CCCn1ccnc1C1CCCN(c2cc(N)ncn2)C1 (centres undefined),-0.232,1.04
Cc1cnn(C2CCCN(C(=O)c3cccc(Cn4ccnc4)c3)C2)c1 (centres undefined),0.538,-30.9
CCNc1cc2c(nn1)CCN(C(=O)c1cccc3c1OCCO3)C2,7.68,-25.7
CC(C)c1ncncc1C(=O)NCCN1CCCS1(=O)=O,-2.86,6.66
CCCN1CCCn2nc(CNS(=O)(=O)c3ccc(C)cc3)cc2C1,-1.38,6.63
CC(C)c1nnc2n1CCN(C(=O)c1ccc3cc[nH]c3c1)C2,-2.98,3.97
CSCc1cccc(C(=O)N2CCN(CC(C)O)CC2)c1 (centres undefined),-0.819,7.3
Cc1ccc(C(=O)N(C)Cc2cc(Br)cs2)c(=O)[nH]1,0.749,-3.88
CN1CCC(Oc2ccc(NC(=O)c3cccc(Cl)c3)cc2)CC1,-0.327,-51
CC(C)CC(=O)N1C[C@@H]2CCN(c3ncccn3)C[C@@H]2C1,4.21,-21.6
CC(C)COCC(NC(=O)c1cccnc1)c1ccco1 (centres undefined),2.37,21
Cc1nc(C2CCCN(C(=O)CCCn3cccn3)C2)no1 (centres undefined),-5.28,-27.3
COCC1CCN(c2cc(C3CN(C)CCO3)nc(C)n2)CC1 (centres undefined),-1.84,-3.4
Cc1cnn(CCNCC(=O)NCCOc2ccccc2)c1,-2.67,18.2
O=C(NC1CC1)[C@H]1C[C@H]2OCC[C@H]2N(CC2CC2)C1,3.52,-19.5
CNCC(=O)N1CC(c2cc(Nc3ncccn3)nc(C)n2)C1,-3.19,-3.14
